# Experimental data as given in PubChem BioAssay (EPA / NIEHS).
# Results filed as inconclusive are left out. Calls of active or inactive are those of the source. The calls were made as follows: active = hit-call score of the fitted dose curve at least 0.9, where 1 is the maximum; inconclusive = response in the unintended direction; inactive = score below 0.9.
# Molecular target: Estrogen receptor (Homo sapiens) (UniProt P03372)
# Experiment: NVS_NR_hER: NovaScreen (NVS) Nuclear Receptor Binding Assay for human Estrogen Receptor (ER) (AID 2283348)
# Method: NVS_NR_hER is a biochemical, single-readout assay that uses extracted gene-proteins from MCF7 in a cell-free assay. Measurements were taken 18 hours after chemical dosing in a 96-well plate.NVS_NR_hER is one of one assay component(s) measured or calculated from the NVS_NR_hER assay. It is designed to make measurements of radioligand binding, a form of binding reporter, as detected with scintillation counting signals by Lysate-based radiodetection technology.Data from the assay component NVS_NR_hER was analyzed into 1 assay endpoint. This assay endpoint, NVS_NR_hER, was analyzed in the positive analysis fitting direction relative to DMSO as the negative control and baseline of activity. Using a type of binding reporter, loss-of-signal activity can be used to understand changes in the binding as they relate to the gene ESR1. Furthermore, this assay endpoint can be referred to as a primary readout, because the performed assay has only produced 1 assay endpoint. To generalize the intended target to other relatable targets, this assay endpoint is annotated to the nuclear receptor intended target family, where the subfamily is steroidal.
# Binding assays used specific radioligands (tritiated, iodinated) with non-radioactive competitive displacement ligands in agonist or antagonist protocols (as indicated) and various reference compounds and inhibitors to titrate specific binding to receptors and transporters. Most enzyme assays (CYPs, kinases, phosphatases, proteases, HDACs) used recombinant protein and specific substrates (fluorescence mostly, some colorimetric and radioactive) and inhibitors, followed by a biochemical separation of substrate and product. All assays for the biochemical HTS were initially run in duplicate at a single concentration (10 uM for CYP450 assays and 25 uM for all others). […] Each assay was run with positive and negative controls, and concurrent controls on every plate. The follow-up (secondary) screen tested active chemical-pairs in concentration series, as well as a few additional assays not tested in the primary screen, some selected negative inactives, and several cases re-run in the concentration series for confirmatory purposes.
# Sequence of Estrogen receptor (Homo sapiens) (P03372 whole entry, looked up): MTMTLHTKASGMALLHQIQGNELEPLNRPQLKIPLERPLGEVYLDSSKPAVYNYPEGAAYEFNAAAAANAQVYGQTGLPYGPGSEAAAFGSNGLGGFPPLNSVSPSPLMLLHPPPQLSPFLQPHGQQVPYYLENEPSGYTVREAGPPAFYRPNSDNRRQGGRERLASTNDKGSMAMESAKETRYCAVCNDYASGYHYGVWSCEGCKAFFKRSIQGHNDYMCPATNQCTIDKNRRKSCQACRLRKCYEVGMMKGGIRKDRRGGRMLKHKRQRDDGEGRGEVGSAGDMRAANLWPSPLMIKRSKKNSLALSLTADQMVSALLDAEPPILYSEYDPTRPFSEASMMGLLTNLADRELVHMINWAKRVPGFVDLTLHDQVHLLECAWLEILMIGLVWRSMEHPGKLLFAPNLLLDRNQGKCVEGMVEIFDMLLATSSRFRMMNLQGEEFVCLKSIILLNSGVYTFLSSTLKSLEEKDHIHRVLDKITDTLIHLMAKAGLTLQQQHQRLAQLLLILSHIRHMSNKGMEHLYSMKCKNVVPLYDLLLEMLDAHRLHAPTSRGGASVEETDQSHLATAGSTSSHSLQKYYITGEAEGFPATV
Structure (SMILES),outcome,AC50
Cc1ccc(O)c(-n2nc3ccccc3n2)c1,inactive,
O=C1C=CC(=O)N1c1ccc(Cc2ccc(N3C(=O)C=CC3=O)cc2)cc1,inactive,
CCC(Cc1c(I)cc(I)c(N)c1I)C(=O)O (configuration not stated),inactive,
CCCCCCCCCCCCCC[P+](CCCC)(CCCC)CCCC,,14.3 µM (active)
CCCCCCCCn1sc(Cl)c(Cl)c1=O,,0.549 µM (active)
CCN=c1cc2oc3cc(NCC)c(C)cc3c(-c3ccccc3C(=O)OCC)c-2cc1C,,5.29 µM (active)
CCCCCCCCCc1ccc(OCCO)cc1,inactive,
O=C(c1ccccc1)c1ccc(O)cc1O,,1.42 µM (active)
CCCCOC(=O)C(C)O (configuration not stated),inactive,
CC(C)(C)C(=O)C1C(=O)c2ccccc2C1=O,inactive,
CCc1cc(Cc2cc(CC)c(N)c(CC)c2)cc(CC)c1N,,0.0643 µM (active)
CCN=C1C=CC(=C(c2ccc(N(CC)CC)cc2)c2ccc(N(CC)CC)cc2)c2ccccc21,,13.8 µM (active)
